In PubChem BioAssay (NCI):
This is part of a sample that, as a whole, favours compounds with a hit. Of some 83,000 tested, about 20% had one in any assay.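 Each cell line was grown in a 96-well plate and treated with one concentration of compound for 48 hours. Values below 10 were considered active.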 Unmarked numbers belong to inactive results. The source made the active and inactive calls.

The molecules below were run on SNB-75 CNS (assay: NCI-60 one-dose screen, 48 h (100 = growth as untreated, 0 = no growth, -100 = all killed)). Conditions: 10 µM.
`CCc1ccc(-c2ccc(-n3nc(C)c4c(N)nc(Cc5ccccc5)nc43)cc2)cc1` showed a growth of 65%. In the case of `O=[N+]([O-])c1ccc2ncccc2c1Cl`, the growth is reported as 73.9%. In the case of `Cc1ccc(-n2nnnc2N)c(C)c1`, the growth is reported as 101%. For `Oc1ccc(-c2[nH]c3ccccc3c2-c2nc3ccccc3o2)cc1`, the growth was 52.3%. Work on `CCc1ccc(C2=NN(c3ccc(S(C)(=O)=O)cc3)C(=O)CC2)cc1` yielded a growth of 16.7%. Molecule `COc1ccc(-c2nn(-c3cccc(Cl)c3)cc2-c2c(C#N)c(=O)n3[nH]c(-c4ccc(C)cc4)nc3c2C#N)cc1` has a growth of 36.4%. `O=C1c2ccccc2C(=O)c2c1ccc(C(Br)Br)c2[N+](=O)[O-]` showed a growth of 109%. In the case of `CCOC(=O)CC(S(=O)(=O)c1ccccc1)S(=O)(=O)c1ccccc1`, the growth is reported as 96.2%. For `CC(=O)Nc1ccc(S(=O)(=O)c2ccnc3cc(Cl)ccc23)cc1`, the growth was 76.5%. Molecule `O=C(Nc1cc([N+](=O)[O-])c2[nH]c(=O)c3ccccc3c2c1)C(F)(F)F` has a growth of 89.3%. `COc1cc2c(cc1NC(=O)C(F)(F)F)-c1ccc(NC(=O)C(F)(F)F)cc1C2` was tested, and the growth was -1.06% (active). `COc1ccc(/C(C#N)=C/c2cccc(OC)c2OC)cc1` was tested, and the growth was 91.3%. With `C/C(=C/CCC(C)[C@@H]1CC[C@]2(C)C3=C(CC[C@@]12C)[C@@]1(C)CCC(=O)C(C)(C)[C@@H]1CC3)C(=O)O` (some centres undefined) the growth was -68.1% (active). `N#CC1=CC2CN(Cc3ccccc3)C1C1C(=O)N(c3ccccc3)C(=O)C21` (centres undefined) showed a growth of 91.1%.
